We go through 16 compounds from PubChem BioAssay (NCATS).

Where “and” joins values, the source holds several entries; their conditions need not be identical. Equal entries are not always repeated. Inconclusive results are not listed. Some compounds were tested as several samples or in several runs, with calls that do not always agree. A number with no mark means an inactive call. Calls of active or inactive are those of the source. Calls come from the whole dose curve; as a rule, active = well fitted inhibition curve with a large enough effect; inconclusive = small, poorly fitted or top-dose-only effect; inactive = flat fitted curve, though single readings scatter.

The subject of test [1] is CRL-7250. Kind of test: Cytotoxic Profiling of Annotated Libraries Using Quantitative High-Throughput Screening (AID 1296008). To be noted: Five cell lines viability, CellTiter-Glo ATP luminescence, 48-72 h; max response: active compounds read low. The gist of the method:
(§1)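 Cytotoxicity was measured as CellTiter-Glo ATP luminescence, read after 10 min at room temperature. Compound treatment of the cells lasted 48 or 72 hr at 37 degrees Celsius in a qHTS format.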
For orientation: ATP-based viability assays read luminescence as a measure of living cells.

A further test relates to HEK293. The test is described as above. Conditions: Five cell lines viability, CellTiter-Glo ATP luminescence, 48-72 h; max response: active compounds read low. The gist of the method: as §1
The subject of test [2] is HaCat. The description is as above. Conditions: Five cell lines viability, CellTiter-Glo ATP luminescence, 48-72 h; max response: active compounds read low. The gist of the method:
as §1

The subject of the next test is KB-3-1. The description is as above. To be noted: Five cell lines viability, CellTiter-Glo ATP luminescence, 48-72 h; max response: active compounds read low. The gist of the method:
as §1

The next test deals with NIH3T3. The test is described as above. Conditions: Five cell lines viability, CellTiter-Glo ATP luminescence, 48-72 h; max response: active compounds read low. The gist of the method:
as §1

In test [3] the test system is CRL-7250. Kind of test: qHTS assay to identify novel small-molecules to repurpose for Merkel cell carcinoma treatment (AID 1296009). To be noted: MCC and control cell lines, CellTiter-Glo viability, 72 h; at 44.8 µM (top of the series) unless noted. The gist of the method: (§2)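 Cell viability measured by CellTiter-Glo following 72 hr compound treatment at 37 degree celsius, with NPC and MIPE libraries tested in 8- and 11-point concentration series.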
(In general: qHTS replaces the single test concentration by a dilution series.)

The subject of the next test is MCC-13. The description is as above. Conditions: MCC and control cell lines, CellTiter-Glo viability, 72 h; series mostly up to 46 µM. The gist of the method:
as §2

The subject of test [4] is HACAT. The description is as above. Conditions: MCC and control cell lines, CellTiter-Glo viability, 72 h; at 44.8 µM (top of the series) unless noted. The gist of the method: as §2
A further test relates to HEK293T. Described as above. Conditions: MCC and control cell lines, CellTiter-Glo viability, 72 h; at 44.8 µM (top of the series) unless noted. The gist of the method: as §2
% is set by controls: 0 for no effect and ±100 for the full control effect; potency is the fitted concentration of half-maximal effect.
Note: nearly all actives have a fitted effect of over 60% in size.

In the case of `O=c1[nH]c2ccccc2n1C1CCN(Cc2ccc(-c3[nH]c4cc5ncnc5cc4nc3-c3ccccc3)cc2)CC1`, the outcome in the test with CRL-7250 [1], in the test on KB-3-1 and with CRL-7250 [3] was inactive. In the test with HEK293, the Potency is 18700 nM (active). The max response in the test with HaCat [2] was 0.8%; in the test on NIH3T3, -3.31%. Moreover, the Potency result with MCC-13 was “inactive”.
Turning to `CCCCC(CC)COC(=O)c1ccccc1C(=O)OCC(CC)CCCC` (centres undefined), the max response with CRL-7250 [1] is -5.66%; with KB-3-1, -15.4%; in the test on NIH3T3, -8.2%. For the same compound, the compound was classed as inactive in the test with HEK293 and in the test with HaCat [2]. Moreover, the outcome with HACAT [4] and in the test with HEK293T was “inactive [at 92 µM]” throughout. Further, the Potency entry in the test with MCC-13 was “inactive”.
Turning to `O=C(Oc1ccc([N+](=O)[O-])cc1)N1CCN(Cc2cccc(Oc3ccccc3)c2)CC1`, the max response was -6.9% and 1.64% with CRL-7250 [1]; 1.27% with HEK293; 0.717% and -5.04% with HaCat [2]; -6.21% and -13.5% in the test with KB-3-1; 0.403% with NIH3T3. For the same compound, the result in the test with NIH3T3 was inactive. Moreover, the Potency entry in the test on MCC-13 is “inactive”.
As for `Oc1ccc2c3c1O[C@H]1c4[nH]c5c(c4C[C@@]4(O)[C@@H](C2)N(CC2CC2)CC[C@]314)C[C@@]1(O)[C@H]2Cc3ccc(O)c4c3[C@@]1(CCN2CC1CC1)[C@H]5O4`, the result with CRL-7250 [1], with HEK293, with KB-3-1, in the test on CRL-7250 [3] and in the test on HEK293T was inactive. Moreover, the values for the max response in the test with HaCat [2] and in the test on NIH3T3 were -0.228% and -5.25%, respectively. In addition, the Potency result in the test on MCC-13 is “inactive”.
Take `O=C1C(I)=CC(=C(c2cc(I)c(O)c(I)c2)c2ccccc2C(=O)O)C=C1I`: the compound was called inactive in the test with CRL-7250 [1], in the test with HaCat [2], with NIH3T3, in the test on CRL-7250 [3] and in the test with HACAT [4]. The max response is -13.3% in the test with HEK293; -3.52% and 5.85% in the test with KB-3-1.
Take `O=C(N[C@H]1CN2CCC1CC2)c1ccc(Cl)cc1`: the compound was called inactive with CRL-7250 [1], with HEK293, in the test on HaCat [2], in the test with KB-3-1, in the test on NIH3T3 and with CRL-7250 [3]. The compound was classed as inactive in the test on HACAT [4] and in the test with HEK293T. The max response was -12.5% in the test on HEK293 and -6.97% in the test on NIH3T3. Moreover, the Potency result in the test with MCC-13 is “inactive”.
On to `CC[C@@H](C(N)=O)N1CCCC1=O`, for which the max response with CRL-7250 [1] was 0.0308%; in the test on KB-3-1, 6.38%; in the test on NIH3T3, 1.04%. The compound was classed as inactive in the test with HEK293, in the test with HaCat [2], in the test with HACAT [4] and in the test with HEK293T. Also, the Potency entry in the test with MCC-13 is “inactive”.
Take `C[C@@H]1[C@H](O)[C@@H](C)C=CC=CCCC=CC=CC=CC=C[C@H](O[C@H]2O[C@@H](C)[C@H](O)[C@@H](N)[C@@H]2O)CC2O[C@](O)(C[C@@H](O)[C@H](O)CC[C@@H](O)C[C@@H](O)C[C@@H](O)CC(=O)O[C@H]1C)C[C@H](O)[C@H]2C(=O)O`: the results for the max response in the test with CRL-7250 [1], with HEK293 and in the test with NIH3T3 were 4.08%, 2.42% and -3.28%, respectively. Besides, the call with HaCat [2], in the test on KB-3-1 and with HACAT [4] was inactive. Moreover, the Potency result in the test on MCC-13 was “inactive”.
In the case of `Clc1ccccc1C(c1ccccc1)(c1ccccc1)n1cccn1`, the result with CRL-7250 [1], with NIH3T3 and in the test with CRL-7250 [3] was inactive. The max response with HEK293 is -5.51%; in the test with HaCat [2] it was -3.22%; with KB-3-1, 9.15%. In the test with MCC-13, the Potency result is “inactive”.
For `CC(C)N(CCNC(=O)CN1CCCC1=O)C(C)C`, the max response is 4.66% and -0.977% with CRL-7250 [1]; 4.1% and 1.15% in the test with HEK293; -6.79% and -2.04% in the test with HaCat [2]; -4.8% with KB-3-1; 2.3% in the test with NIH3T3. Further, the outcome with KB-3-1 and with NIH3T3 was inactive. Besides, the Potency result with MCC-13 is “inactive”.
In the case of `Cc1ccccc1-n1c(Cn2ncc3c(N)ncnc32)nc2cccc(C)c2c1=O`, the max response was -1.16% with CRL-7250 [1] and 1.98% in the test on NIH3T3. For the same compound, the outcome with CRL-7250 [1], in the test on HEK293, with HaCat [2], with KB-3-1, in the test with NIH3T3 and in the test on CRL-7250 [3] was inactive. Moreover, the outcome in the test with HACAT [4] and with HEK293T was inactive. Moreover, the Potency with MCC-13 is 13200 nM (active).
Consider `CC(C)N[C@@H]1CCn2c(=O)[nH]c3cccc(c32)[C@@H]1O`, for which the compound was classed as inactive in the test on CRL-7250 [1] and in the test on CRL-7250 [3]. Further, the max response is 2.71% with HEK293, -2.4% in the test with HaCat [2], 6.91% in the test with KB-3-1 and -1.8% in the test with NIH3T3. Besides, the Potency result in the test with MCC-13 was “inactive”.
For `O=C(NCC1CCOCC1)c1cnc(Nc2ccc(Cl)cc2Cl)nc1C(F)(F)F`, the max response is 4.29% and -22.6% in the test on CRL-7250 [1]; -4.23% in the test with HEK293; -8.57% and -14.9% in the test with HaCat [2]; -20.4% with KB-3-1; -3.44% and -3.65% in the test on NIH3T3. In addition, in the test on HEK293, the Potency is 8200 nM (active). Further, the outcome in the test on KB-3-1 was inactive. In the test with MCC-13, the Potency result was “inactive”.
As for `Cc1ccccc1-n1c(Cn2cnc3c(N)ncnc32)nc2cccc(C)c2c1=O`, the Potency is 833 nM (active) in the test on CRL-7250 [1]; 1480 nM (active) in the test on HEK293; 590 nM (active) in the test with HaCat [2]; 1320 nM (active) in the test with KB-3-1; 2640 nM (active) with NIH3T3. Also, the outcome in the test with HEK293 and in the test with HEK293T was inactive. Moreover, the values for the max response in the test on HaCat [2], with KB-3-1 and in the test with NIH3T3 were -10.3%, 0.515% and -1.65%, respectively.
Turning to `CC(O)CN1CCN(CC(=O)[O-])CCN(CC(=O)[O-])CCN(CC(=O)[O-])CC1.[Gd+3]` (centres undefined), the call with CRL-7250 [1] and in the test on CRL-7250 [3] was inactive. For the same compound, the max response in the test with HEK293 was -21.1%; in the test with HaCat [2], -14.5%; in the test on KB-3-1, -2.15% and -0.0896%; in the test with NIH3T3, -1.05%. Also, in the test with MCC-13, the Potency result was “inactive”.
With `CC(C)(C)[C@]1(O)C[C@@H]2OC(=O)C[C@@]23C(=O)O[C@@H]2OC(=O)[C@H](O)C213` (some centres undefined), the max response in the test on CRL-7250 [1] was 2.16%. Besides, the call in the test with HEK293, in the test with HaCat [2], in the test with KB-3-1, with NIH3T3, in the test with HACAT [4] and in the test on HEK293T was inactive. Besides, the Potency entry with MCC-13 is “inactive”.
